# PPARg SRC3 recr = promotes SRC-3 coactivator recruitment by human PPARgamma; P37231; biochemical PPARgamma/SRC-3 coactivator recruitment assay; activation, % at 8 µM; 200,000 compounds, 0.26% hits; AID 731; in the data active means activation above about 23%;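 further: 0% = DMSO and 100% = reference agonist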
# Target sequence (P37231 whole entry, looked up): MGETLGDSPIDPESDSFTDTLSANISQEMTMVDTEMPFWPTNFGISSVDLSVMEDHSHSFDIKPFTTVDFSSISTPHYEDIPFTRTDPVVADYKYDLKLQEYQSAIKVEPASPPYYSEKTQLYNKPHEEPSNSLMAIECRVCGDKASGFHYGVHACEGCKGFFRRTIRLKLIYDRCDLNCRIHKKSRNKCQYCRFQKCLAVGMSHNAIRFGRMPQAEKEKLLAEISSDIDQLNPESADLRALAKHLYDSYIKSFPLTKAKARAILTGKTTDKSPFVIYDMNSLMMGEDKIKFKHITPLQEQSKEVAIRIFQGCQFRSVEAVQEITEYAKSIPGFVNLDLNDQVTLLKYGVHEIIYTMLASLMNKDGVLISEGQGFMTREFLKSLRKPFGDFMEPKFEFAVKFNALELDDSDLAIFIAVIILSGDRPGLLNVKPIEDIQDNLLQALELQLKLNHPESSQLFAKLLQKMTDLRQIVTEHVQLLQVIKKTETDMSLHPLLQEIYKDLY
# SRC3 TRFRET art = TR-FRET artefact, counter-screen to PPARgamma/SRC-3 agonist assay | PPARgamma/SRC-3 format; hits give high values | TR-FRET ratio at 8 µM | 99,000 compounds, 0.39% hits
# SRC1 TRFRET art = TR-FRET artefact, counter-screen to PPARgamma/SRC-1 agonist assay. TR-FRET detection artefact counter-screen, emission ratio; hits give high values. TR-FRET ratio at 8 µM. 99,000 compounds, 0.34% hits. AID 1051; in the data active means TR-FRET ratio above about 2300
# PPARg SRC2 recr = PPARgamma-driven SRC-2 recruitment agonism; activation, % at 8 µM; P37231; AID 1032; PPARgamma LBD-SRC-2 recruitment, biochemical; 200,000 compounds, 0.34% hits; in the data active means activation above about 22%;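 further: 0% = vehicle and 100% = reference agonist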
# SRC2 TRFRET art = flags TR-FRET format artefacts in PPARgamma SRC-2 recruitment agonist screen; AID 1049; TR-FRET ratio at 8 µM; 200,000 compounds, 0.4% hits; TR-FRET artefact counter-screen; hits give high values
# PPARg SRC1 recr = PPARgamma-driven SRC-1 recruitment agonism. activation, % at 8 µM. 200,000 compounds, 0.41% hits. AID 631. PPARgamma-SRC-1 coactivator recruitment biochemical assay. P37231; in the data active means activation above about 19%;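 further: 0% = DMSO and 100% = reference agonist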
# PPARg SRC2 conf = confirmation of agonists of SRC-2 recruitment by human PPARgamma; 790 compounds, 52% hits; shares compounds with PPARg SRC3 recr; activation, % at 8 µM; biochemical SRC-2 recruitment by PPARgamma; in the data active means activation above about 22%;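 further: 0% = vehicle alone and 100% = reference agonist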
# PPARg SRC1 ag = human PPARgamma SRC-1 recruitment agonism, confirmation | shares compounds with PPARg SRC3 recr | PPARgamma–SRC-1 coactivator recruitment biochemical assay | activation, % at 8 µM | 790 compounds, 43% hits; in the data active means activation above about 20%;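 further: 0% = vehicle wells and 100% = reference agonist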
# PPARg SRC3 conf = confirmation of agonists of SRC-3 recruitment by human PPARgamma; shares compounds with PPARg SRC3 recr; biochemical PPARgamma-SRC-3 coactivator recruitment, agonist mode; 790 compounds, 29% hits; activation, % at 8 µM; in the data active means activation above about 24%;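 further: 0% = vehicle wells and 100% = reference agonist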
# Starred values were filed as active, the others as inactive; . = no result given. Rows were chosen to be rich in hits. Some 0.84% of all compounds tested hit in one or more screens of this group. Unless noted, no stated cut-off is given here; in the data, active means TR-FRET ratio above about 2000; inactive means the rest.
SMILES,PPARg SRC3 recr,SRC3 TRFRET art,SRC1 TRFRET art,PPARg SRC2 recr,SRC2 TRFRET art,PPARg SRC1 recr,PPARg SRC2 conf,PPARg SRC1 ag,PPARg SRC3 conf
CC(=O)NC(Cc1c[nH]c2ccccc12)C(=O)OCC(=O)N1CCCCCC1 (stereo unspecified),4,1636,1882,-2,1776,15,.,.,.
COCCCn1cc(C(=O)c2ccccc2OCC(=O)Nc2cccc(F)c2)cc(C#N)c1=O,-2,1282,1836,-5,1455,-6,.,.,.
Cc1ccc2nc(NC(=S)NC(=O)c3ccco3)sc2c1,19,2144*,2516*,29*,2308*,22*,56*,44*,37*
CCCCn1c(=S)[nH]c2ccc(N3CCOCC3)cc2c1=O,3,1807,1816,14,1492,-3,.,.,.
CCOC(=O)CS(=O)(=O)c1ccccc1,4,.,.,0,1540,1,.,.,.
CCOC(=O)C1CCN(C(=O)CSc2c3c(nc4ccccc24)CCC3)CC1,9,1925,1938,23*,1921,17,24*,13,13
COc1cc2oc(=O)c(Br)c(C)c2c(OC)c1OC,62*,.,.,46*,2553*,41*,40*,34*,24*
CC(=O)Nc1ccc(OS(=O)(=O)c2ccc(C(C)(C)C)cc2)cc1,-2,1610,1760,-4,1376,7,.,.,.
CSc1nc(Sc2ccccc2Cl)c2ccccc2n1,48*,.,.,54*,2566*,26*,34*,22*,24*
COc1ccc(/C(N)=N/OC(=O)CN(C)S(=O)(=O)c2ccccc2)cc1,5,1502,1709,6,1684,0,.,.,.
Cc1cc(Br)ccc1NCc1ccccn1,-2,.,.,-5,1617,7,.,.,.
O=C(Nc1ccccc1C(=O)NCC1CCCO1)c1ccc(Cl)cc1Cl (stereo unspecified),11,.,.,-1,1634,22*,1,-1,2
COC(=O)c1cc(Br)c(=O)n(-c2nccs2)c1,74*,.,.,57*,2990*,37*,22*,10,16
COc1cccc(OCC(=O)O/N=C(\N)c2ccc(OC)c(OC)c2)c1,-1,1555,1959,1,1434,-1,.,.,.
O=C(c1ccc2c(c1)OCO2)N1CCN(c2ccccc2)CC1,26*,.,.,13,1552,4,1,3,3
Cc1ccc2nc(N3CCN(S(=O)(=O)c4ccc5c(c4)OCCO5)CC3)c(C#N)cc2c1,45*,.,.,22*,3423*,31*,14,8,6
O=c1[nH]c(S)nc2sc3c(c12)CCCC3,13,2183*,2564*,29*,2002*,23*,17,11,12
O=C(N/N=C/c1ccc(N2CCOCC2)o1)c1cccc(C(F)(F)F)c1,13,.,.,24*,1609,12,6,4,4
O=C(Cc1ccccc1)NN1C(=O)/C(=C/c2ccccc2C(=O)O)SC1=S,7,1621,1873,0,1631,5,.,.,.
Cc1ccc(N2CSC3=C(C#N)C(c4cccs4)CC(=O)N3C2)cc1 (stereo unspecified),19,.,.,29*,2106*,13,4,0,2
Oc1ccc(Br)cc1C=Nc1cccn2cc(-c3ccccc3)nc12,11,1820,1670,23*,1895,19,17,16,14
CCN(CC)c1ccc(NC(=O)c2ccccc2Br)cc1S(=O)(=O)Nc1ccccc1OC,-4,1617,1698,0,1301,-7,.,.,.
Cc1cn(S(=O)(=O)c2ccc(Br)c3ccccc23)cn1,52*,.,.,49*,2712*,31*,40*,26*,28*
O=C(O)c1cc(-c2cccnc2)nc2ccc(Br)cc12,13,2133*,2326*,16,1853,25*,14,6,10
